# Bioassay records as filed in PubChem BioAssay.
# Cycloheximide cs = affects cycloheximide protein synthesis inhibition readout, counter-screen; cell reporter, cycloheximide protein synthesis inhibition counterscreen; max response, %; 12% of 300,000 active; AID 2314; in the data active = max response mostly above about 13%, no sharp cut-off; inactive = mostly below about 14%; note: read at 38.3 µM for the half of the compounds with a filed dose; 0% is about no effect
# Shiga inhibitor = blocks Shiga toxin action in Vero cells. Vero cells, Shiga toxin protein synthesis inhibition reporter. inhibition, % at 38.7 µM. 9.2% of 290,000 active; in the data active = inhibition mostly above about 28%, no sharp cut-off; inactive = mostly below about 43%; note: 0% is about no effect
# Tb PYK inh = inhibitors of Trypanosoma brucei pyruvate kinase. Q57TT1. AID 624173. TbPYK enzyme, Kinase-Glo Plus ATP luminescence, 45 min. Potency, µM (top dose mostly 76.8 µM), for inactives: top-dose activity, negative = inhibition, usual class: inhibitors. 0.12% of 410,000 active; note: potency is the fitted concentration of half-maximal effect; % is set by controls: 0 for no effect and ±100 for the full control effect; nearly all actives have a fitted effect of over 50% in size
#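 Glycolytic pyruvate kinase of T. brucei was incubated with substrate, test compound and 130 uM ADP for 45 minutes at room temperature. Luminescent Kinase-Glo Plus signal was measured after 10 minutes.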
# Sm TGR block = inhibitors of Schistosoma mansoni thioredoxin glutathione reductase; 3% of 360,000 active; Potency, µM (doses to about 114 µM), for the others: top-dose activity change, negative = inhibition, usual class: inhibitors; purified TGR, DTNB reduction, TNB absorbance 405 nm; AID 485364; Q962Y6; note: potency is the fitted concentration of half-maximal effect; % is set by controls: 0 for no effect and ±100 for the full control effect; nearly all actives have a fitted effect of over 60% in size
#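 TGR 20 nM + NADPH 100 uM (dispensed conc.), cpd preinc 15 min RT; start with NADPH (500 uM addition) then DTNB (15 mM addition). Kinetic TNB absorbance, 405 nm filter. Four-parameter Hill fit across titration.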
# Giardia FBPA inh-1 = Giardia lamblia aldolase inhibition; A8B2U2; purified Giardia FBPA; Potency, µM (doses to about 59.6 µM), inactives show at the highest dose activity, negative = inhibition, actives largely listed as inhibitors; 0.71% of 290,000 active; note: potency is the fitted concentration of half-maximal effect; % is set by controls: 0 for no effect and ±100 for the full control effect; nearly all actives have a fitted effect of over 55% in size
# Target sequence (A8B2U2 whole entry, looked up): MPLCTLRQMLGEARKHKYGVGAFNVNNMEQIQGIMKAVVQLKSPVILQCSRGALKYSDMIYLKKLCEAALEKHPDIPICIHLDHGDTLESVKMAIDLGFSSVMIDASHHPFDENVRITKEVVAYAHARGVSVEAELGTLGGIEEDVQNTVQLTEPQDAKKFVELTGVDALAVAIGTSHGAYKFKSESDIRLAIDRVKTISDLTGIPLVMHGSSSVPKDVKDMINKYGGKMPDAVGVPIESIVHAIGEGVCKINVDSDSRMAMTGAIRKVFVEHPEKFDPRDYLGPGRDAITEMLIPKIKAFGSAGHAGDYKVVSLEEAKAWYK
#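 40 nM FBPA preincubated 10 min at RT with compound (up to 57.5 uM final), then substrate plus GAPDH/TPI/NAD/arsenate coupling and diaphorase/resazurin added. Fluorescence read after 20 min at RT, 525/598 nm.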
# LmPK inh = LmPK (Leishmania mexicana) enzyme inhibition; 0.37% of 290,000 active; Potency, µM (highest dose often 57.5 µM), for the others: at the top dose activity change, negative = inhibition, usual class: inhibitors; purified LmPK, Kinase-Glo ATP luminescence, 1 h; AID 1721; Q27686; note: potency is the fitted concentration of half-maximal effect; % is set by controls: 0 for no effect and ±100 for the full control effect
#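 Kinase-Glo luminescence read after 1 h RT reaction of 0.1 nM LmPK with 0.5 mM PEP and 0.1 mM ADP. Activity scaled between uninhibited and enzyme-free controls.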
# Giardia growth = Giardia lamblia growth inhibition; shares compounds with Giardia FBPA inh-1; Giardia lamblia trophozoite growth inhibition; Potency, µM (titrated, usually from 57.5 µM), inactives show top-dose activity change, negative = inhibition, most hits filed as inhibitors; 5% of 1,500 active; AID 2785;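 note: potency is the fitted concentration of half-maximal effect; trophozoites exposed to compound for 48 h at 37 °C; % is set by controls: 0 for no effect and ±100 for the full control effect; nearly all actives have a fitted effect of over 70% in size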
# Mammalian tox = counter-screen for Giardia aldolase inhibitors: mammalian cell toxicity. shares compounds with Giardia FBPA inh-1. mammalian cell viability counter-screen, qHTS. Potency, µM (doses to about 57.5 µM), for inactives: top-dose viability change, negative = toxicity, hits mostly inhibitors. 4% of 1,500 active. AID 2786;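 note: Chinese hamster ovary cells used as mammalian cytotoxicity surrogate; viability measured as cellular ATP by luminescence; potency is the fitted concentration of half-maximal effect; compound exposure lasted 48 h before reading; % is set by controls: 0 for no effect and ±100 for the full control effect; nearly all actives have a fitted effect of over 60% in size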
# Giardia FBPA inh-2 = confirmation of Giardia fructose-bisphosphate aldolase inhibitors; shares compounds with Giardia FBPA inh-1; purified Giardia aldolase enzyme activity, qHTS; Potency, µM (top dose mostly 57.5 µM), for inactives: top-dose activity change, negative = inhibition, usual class: inhibitors; 5% of 1,500 active; AID 2787; note: potency is the fitted concentration of half-maximal effect; % is set by controls: 0 for no effect and ±100 for the full control effect; nearly all actives have a fitted effect of over 45% in size
# Rabbit FBPA inh = selectivity test for Giardia aldolase inhibitors: rabbit aldolase. shares compounds with Giardia FBPA inh-1. Rabbit muscle FBPA enzyme inhibition, selectivity counter-screen. Potency, µM (series often up to 57.5 µM), inactives show at the highest dose activity, negative = inhibition, hits mostly inhibitors. 4% of 1,500 active; note: potency is the fitted concentration of half-maximal effect; % is set by controls: 0 for no effect and ±100 for the full control effect; nearly all actives have a fitted effect of over 60% in size
# Target sequence (P00883 whole entry, looked up): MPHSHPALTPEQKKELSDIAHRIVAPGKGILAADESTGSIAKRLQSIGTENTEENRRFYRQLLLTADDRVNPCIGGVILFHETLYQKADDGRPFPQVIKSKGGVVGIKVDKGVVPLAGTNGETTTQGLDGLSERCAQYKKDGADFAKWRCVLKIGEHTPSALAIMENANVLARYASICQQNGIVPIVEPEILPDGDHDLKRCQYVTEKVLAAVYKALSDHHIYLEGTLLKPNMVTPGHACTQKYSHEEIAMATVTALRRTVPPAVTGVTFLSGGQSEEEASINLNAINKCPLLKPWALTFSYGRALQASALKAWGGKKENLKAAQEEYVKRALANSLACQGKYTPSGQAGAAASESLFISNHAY
# GAPDH coupling = counter-screen for Giardia aldolase inhibitors: GAPDH coupling enzyme. shares compounds with Giardia FBPA inh-1. GAPDH coupling enzyme counterscreen, biochemical, qHTS. Potency, µM (titrated, usually from 57.5 µM), inactives show at the highest dose activity change, negative = inhibition, hits mostly inhibitors. 6% of 1,500 active. AID 2795; note: potency is the fitted concentration of half-maximal effect; % is set by controls: 0 for no effect and ±100 for the full control effect; nearly all actives have a fitted effect of over 55% in size
# * = called active by the depositor; ? = inconclusive; / = not tested or not shown; [ ] = another dose, or the depositor's remark. The sample as a whole holds a higher share of hits than the screen did. Unless noted, calls come from the whole dose curve; as a rule, active = well fitted curve in the direction sought with a large enough effect; inconclusive = small, poorly fitted or top-dose-only effect, or another doubt; inactive = no such curve, though single readings can be large; an effect the other way counts as inactive or inconclusive.
SMILES,Cycloheximide cs,Shiga inhibitor,Tb PYK inh,Sm TGR block,Giardia FBPA inh-1,LmPK inh,Giardia growth,Mammalian tox,Giardia FBPA inh-2,Rabbit FBPA inh,GAPDH coupling
Cc1ccc(C(=O)CSc2ncn[nH]2)cc1,20*,52,-21%,?,28µM*,2%,6%[10.4 µM],-7%,-1%,2%,0%
CCC(CC)c1nnc(NC(=O)c2cc([N+](=O)[O-])ccc2N2CCOCC2)s1,/,/,-15%,/,/,/,/,/,/,/,/
CSS(=O)(=O)c1cccc2cccnc12,2,23,?,0%,18µM*,10%,23%,0%,-15%,?,?
Cc1ccc(C(=O)Nc2nnc(-c3ccncc3)o2)cc1,9.8*,23,2%,0%,14µM*,-10%,-5%,12%,13%,4%,-13%
O=[N+]([O-])c1cc2c(cc1CN1CCN(CCOCCO)CC1)OCO2,-1,-3,-5%,?,10µM*,-6%,-3%[10.4 µM],9%,-18%,5%,2%
Cc1cc(C)c2c(NC(=S)NC(=O)c3ccccc3)nn(C)c2n1,8,-16,0%,?,18µM*,1%,-12%[10.4 µM],-12%,10%,5%,10%
O=C(Nc1nc(-c2cccs2)cs1)c1ccc(Cl)cc1,29,41,-7%,5%,-14%,3%,/,/,/,/,/
COc1cccc(COCC(O)Cn2cnc3cc(C)c(C)cc32)c1 (stereo not drawn),2,-7,23%,-1%,20µM*,-3%,0%[10.4 µM],10%,-3%,-8%,-8%
C=C[C@]1(C)C=C2CCC3[C@](C)(CCC[C@@]3(C)C(=O)O)C2CC1 (stereo partly drawn),/,/,-4%,-3%,/,/,/,/,/,/,/
Cc1ccc(CN2CCN(C(=O)c3ccncc3)CC2)cc1,-6,-7,1%,0%,18µM*,-6%,2%,3%,6%,7%,7%
COc1ccc(CNC(=O)c2ccc(NC(=O)N3CCCCc4ccccc43)cc2)cc1,/,/,-4%,2%,/,/,/,/,/,/,/
COc1ccc(CN2CCN(CCCCOc3ccc(Cl)cc3)CC2)c(OC)c1OC,8,4,-12%,-1%,18µM*,4%,-21%,-6%,-3%,1%,9%
CC(C)(C)c1ccc(OCC(O)CN2CCN(C(=O)c3ccccc3)CC2)cc1 (stereo not drawn),-3,-4,13%,1%,14µM*,2%,-12%,-17%,-8%,-13%,-2%
O=C(CNC(=O)N1CC(=O)Nc2ccccc21)Nc1cccc(F)c1,-2,-9,1%,0%,-11%,2%,/,/,/,/,/
CCOC(=O)c1nc(N)c(C(=O)OCC)[nH]1,-4,13,-26%,16%,-30%,3%,/,/,/,/,/
Nc1ccc2nc(CCCCc3nc4ccccc4[nH]3)[nH]c2c1,-3,-5,6%,0%,13µM*,-1%,41%,-8%,-23%,-9%,-6%
CCN(CC)c1ccc(S(=O)(=O)N2CCOCC2)cc1NC(=O)CN1CCN(Cc2ccccc2)CC1,-4,-9,5%,0%,20µM*,-1%,-22%,-8%,-3%,-5%,5%
COc1ccc(CCN(C)C(=O)C2CCCN(C3CCN(Cc4ccccc4)CC3)C2)cc1OC (stereo not drawn),-3,-8,8%,-23%,18µM*,-3%,?,0%,-6%,-6%,6%
CSc1ccc(CN2CCC(N3CCC(C(=O)NC4CC4)CC3)CC2)cc1,/,/,-7%,/,/,/,/,/,/,/,/
CCc1c(O)nc(SC2CC(=O)N(c3ccc(F)c(Cl)c3)C2=O)[nH]c1=O (stereo not drawn),-2,-6,-5%,?,3.2µM*,0%,11%[38.3 µM],-7%,?,15%,5%
CCCC[C@H]1C[C@@H]1[C@@H]1N(P(=O)(c2ccccc2)c2ccccc2)C[C@@](O)(c2ccccc2)CC12CC2,/,/,/,/,1%,/,/,/,/,/,/
CC(=O)c1ccc(S(=O)(=O)N2CCC(C(=O)Nc3ncc(C)s3)CC2)cc1,/,/,-2%,/,/,/,/,/,/,/,/
O=C(CNCc1ccccc1)Nc1cccc(Cl)c1Cl,15,5,5%,4%,16µM*,4%,17%,0%,2%,-3%,9%
CC(=O)Oc1cc(C(F)(F)F)ccc1C(=O)O,/,/,0%[33.2 µM],/,1%[21.7 µM],/,/,/,/,/,/
CCCN1CCC(N2CCN(c3ccc([N+](=O)[O-])cc3)CC2)CC1,1,-16,17%,3%,16µM*,-4%,-1%[10.4 µM],3%,-9%,1%,-15%
SMILES,Cycloheximide cs,Shiga inhibitor,Tb PYK inh,Sm TGR block,Giardia FBPA inh-1,LmPK inh,Giardia growth,Mammalian tox,Giardia FBPA inh-2,Rabbit FBPA inh,GAPDH coupling
CCOc1ccc(NC(=O)CC(NCc2ccccn2)C(=O)O)cc1 (stereo not drawn),3,-7,-1%,-18%,5µM*,-2%,-14%[38.3 µM],22%,13%,-5%,-25%
O=C(OCC1CCCO1)c1ccc2c(c1)N(Cc1cccc(Cl)c1)C(=O)c1ccccc1S2(=O)=O (stereo not drawn),/,/,4%,11%,/,/,/,/,/,/,/
NC(=O)C1(N2CCCCC2)CCN(C(=S)Nc2ccc(S(N)(=O)=O)cc2)CC1,-2,-2,?,-19%,7.9µM*,2%,87%,-3%,-23%,-15%,-20%
CC(=O)N1CCN(C(=S)NC(=O)c2ccc(S(=O)(=O)N3CCOCC3)cc2)CC1,1,6,-10%,7%,14µM*,7%,-7%[10.4 µM],3%,9%,11%,5%
O=C(Nc1c(C(=O)Nc2ccc(F)cc2)oc2ccccc12)c1ccccc1F,/,/,2%,9%,/,/,/,/,/,/,/
CCn1ncc(Cl)c1C(=O)NC(=S)Nc1c(C)cc(C)cc1[N+](=O)[O-],-4,-14,-1%,-7%,?,2%,/,/,/,/,/
